Data from PubChem BioAssay (NCI).
About 83,000 compounds went through this panel and 20% of them were active in at least one assay; those are over-represented in the sample as a whole.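 Assay: single dose, 48 h. Readout: percent growth (0 = no net growth; negative = cell death). Active: <10.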 The source made the active and inactive calls.

Test system: M14 melanoma
Test: NCI-60 one-dose screen, 48 h (100 = growth as untreated, 0 = no growth, -100 = all killed)
Conditions: 10 µM
Description: Growth inhibition of the M14 human tumor cell line is measured as a screen for anti-cancer activity. Cells are grown in 96 well plates and exposed to the test compound for 48 hours. Compounds are tested at a single concentration, which is 10^-5 M for most compounds. The reported endpoint is percent growth (GI% or GIPRCNT), where numbers from 0 - 100% represent growth inhibition, and numbers from -100% - 0 represent cell death. For example, a value of 40 represents 60% growth inhibition. A value of 0 means no net growth occurred over the course of the experiment. A value of -40 indicates 40% of cells at the beginning of the experiment died by the end of the experiment. A value of -100 means all cells are dead at the end of the experiment.
NCI-60 Human Tumor Cell Lines Screen was performed using the standard one-dose NCI protocol, which is described in more detail at https://dtp.cancer.gov/discovery_development/nci-60/default.htm.
Compounds with GIPRCNT values below 10 were considered active. Activity score was based on GIPRCNT using the following formula: […]
Score is 0 for GIPRCNT values of 100 or above, 50 for GIPRCNT values of 0, and 100 for GIPRCNT values of -100.

Row | Structure (SMILES) | growth
1 | CC(=O)COc1ccc(Cl)cc1Cl | 110% (inactive)
2 | C=C1CCC2(C#N)[C@H]3[C@H](CC[C@@H]2C)[C@@H](C)C[C@@H](CC(C)(C)NC(=O)CN2CCC2=O)[C@H]13 (stereo not given in full) | 54.9% (inactive)
3 | Cc1c[nH]c(=O)n(Cc2nnc(CCC(=O)c3nc4ccccc4[nH]3)o2)c1=O | -16.7% (active)
4 | COc1ccc(-c2nn(-c3cccc(Cl)c3)cc2-c2cc(-c3ccccc3)nc(N)n2)cc1 | 52.6% (inactive)
5 | O=C(O)c1ccc(-n2cc(CNc3ccc(Oc4ccccc4)cc3)c(-c3ccccc3)n2)cc1 | 97.2% (inactive)
6 | CC(=O)OC/C=C(/C)C[P+](c1ccccc1)(c1ccccc1)c1ccccc1 | 46.6% (inactive)
7 | c1ccc(/C(=N\Nc2ccc3ccccc3n2)c2ccccn2)cc1 | -41.8% (active)
8 | N#Cc1c(-c2ccc(Cl)cc2)cc(-c2cc(O)ccc2O)nc1N | 2.5% (active)
9 | O=C(CCNC(=O)c1nc(-c2ccccc2)n(-c2ccc(Cl)cc2)n1)NO | 97% (inactive)
10 | O=C(O)COc1c(Cl)cc([N+](=O)[O-])cc1Cl | 88.7% (inactive)
11 | COc1ccc(-c2nnc(SCC(=O)Nc3ccc(C(=O)/C=C/c4ccccc4)cc3)n2-c2ccccc2)cc1OC | 57.7% (inactive)
12 | COc1ccc(N=Nc2cc(OC)c(OC)c(OC)c2)cc1 | 74.3% (inactive)
13 | O=C1OC(C(Cl)(Cl)Cl)OC1C(Cl)(Cl)Cl (stereo not given) | 99% (inactive)
14 | COc1cc2nc(SCC(=O)Nc3cc(OC)c(OC)c(OC)c3)n(Cc3ccccc3)c(=O)c2cc1OC | 39.3% (inactive)
15 | S=C(NCc1ccccc1)NCc1ccccc1 | 101% (inactive)
16 | CCN(CC)CCOc1cccc2c1C(=O)c1cccc(OCCN(CC)CC)c1C2=O | 35.4% (inactive)
17 | C=C(NC(=O)C(=C)NC(=O)c1csc(C2=NC3c4csc(n4)C4NC(=O)c5csc(n5)C(C(C)(O)C(C)O)NC(=O)C5CSC(=N5)C(=CC)NC(=O)C(C(C)O)NC(=O)c5csc(n5)C3(CC2)NC(=O)C(C)NC(=O)C(=C)NC(=O)C(C)NC(=O)C(C(C)CC)NC2C=Cc3c(C(C)O)cc(nc3C2O)C(=O)OC4C)n1)C(N)=O (stereo not given) | 2.27% (active)
18 | CC[C@@H](C(=O)[C@@H](C)[C@@H](O)[C@H](C)[C@@H]1O[C@@H]([C@@H](CC)C(=O)N(CC)CC)CC[C@@H]1C)C1O[C@]2(C=CC(=O)[C@]3(CC[C@@](C)([C@H]4CC[C@](O)(CC)[C@H](C)O4)O3)O2)[C@H](C)C[C@@H]1C (stereo not given in full) | 13.6% (inactive)
19 | Brc1ccc2c(c1)-c1ccccc1C1=NCCN12 | -51.8% (active)
20 | CCN1CC(CCN2CCOCC2)C(C(c2ccccc2)c2ccccc2)C1=O (stereo not given) | 108% (inactive)

Row | Structure (SMILES) | growth
21 | COc1cc2cc(Oc3ccc(NC(=O)Nc4cccc(C(F)(F)F)c4)cc3)c(C)nc2cc1OC | 22.7% (inactive)
22 | O=[N+]([O-])c1cc(Cl)cc(Cl)c1O | 96.9% (inactive)
23 | CCOC(=O)c1cc(C(=O)c2ccc(F)cc2F)n2ccccc12 | 108% (inactive)
24 | COc1ccc(-c2cc(-c3ccccc3)nc(SCCCCCCC(=O)NO)n2)cc1 | 48.2% (inactive)
25 | CC(=O)Nc1ccc(S(=O)(=O)c2ccnc3cc(Cl)ccc23)cc1 | 95.3% (inactive)
26 | CN(C)CCOc1ccc(-c2nc3sccn3c2-c2ccnc(S(C)(=O)=O)n2)cc1 | 112% (inactive)
27 | Cc1cc(C(C#N)c2ccc(Cl)cc2)c(Cl)cc1NC(=O)c1cc(I)cc(I)c1O (stereo not given) | 32.3% (inactive)
28 | COc1cc(-c2nn(-c3cccc(NC(=O)CCNc4ccc(N5CCOCC5)cc4)c3)cc2-c2ccncc2)ccc1Cl | 2.71% (active)
29 | OC[C@H]1OC([S-])[C@H](O)[C@@H](O)[C@@H]1O.[Au+] (stereo not given in full) | 81.6% (inactive)
30 | O=C(N/N=C/c1ccc(Cl)cc1)c1ccc(Cc2n[nH]c(=O)c3cccnc23)cc1 | 99.6% (inactive)
31 | CC(C)N(CCOc1cccc(-c2nc3sccn3c2-c2ccnc(S(C)(=O)=O)n2)c1)C(C)C | 111% (inactive)
32 | CCC(c1ccc(OC)cc1)C(CC)c1ccc(O)c(CN2CCN(C)CC2)c1 (stereo not given) | -19.5% (active)
33 | CC(C)(C)OC(=O)CN1CCc2c(sc3ncnc(N/N=C/c4cccc5ccccc45)c23)C1 | 42.7% (inactive)
34 | O=C1/C=C/[C@@H](O)[C@@H]2C[C@@H](O)C[C@H]2/C=C/CCC[C@@H](C(F)(F)F)O1 | 112% (inactive)
35 | Nc1cc(Br)c(-c2nn3c(CCC(=O)c4nc5ccccc5[nH]4)nnc3s2)c(Br)c1 | 97.5% (inactive)
36 | CC(=O)N[C@H](C(=O)N[C@@H](CCCNC(=N)N)C(=O)N[C@@H](CCCCN)C(=O)N[C@@H](CCCNC(=N)N)C(=O)NC(C(=O)N[C@@H](CC(C)C)C(=O)N[C@@H](CCCNC(=N)N)C(=O)N[C@@]1(C)CCC/C=C\CCC[C@@](C)(C(=O)N[C@@H](CCCNC(=N)N)C(=O)N[C@@H](CCC(=O)O)C(=O)N[C@@H](CC(C)C)C(=O)N[C@H](C(=O)N[C@@H](CCC(=O)O)C(N)=O)C(C)C)NC(=O)[C@H](CCC(N)=O)NC(=O)[C@H](CC(C)C)NC(=O)[C@H](CC(C)C)NC1=O)[C@@H](C)O)C(C)C (stereo not given in full) | -61.2% (active)
37 | Clc1nc2ccccc2cc1Cn1nnc(Cc2ccccc2)n1 | 73.6% (inactive)
38 | NC(N)=N/N=C(\c1ccccc1)C(O)c1ccccc1 (stereo not given) | 97.3% (inactive)
39 | COc1ccccc1-n1c(-c2sc(NC(C)=O)nc2C)n[nH]c1=S | 98.8% (inactive)
40 | COc1cc(C(=O)/C=C/c2c[nH]c3ccccc23)cc(OC)c1OC | 8.91% (active)
